# Data as given in the antibiotic and cytotoxicity screens of Wong et al. (2023).
# The whole screen tested about 39,000 compounds, of which about 1,500 (3.8%) were called active. The sample holds actives, similar compounds and a random draw of the others, so the mix is not that of the screen.
# Tested on: HSkMC (human skeletal muscle cells)
# Assay: cytotoxicity call (relative viability < 0.9)
# Details: 10 µM
row,SMILES,cytotoxicity call
1,O=C(O)C[C@](O)(Cc1ccc(O)cc1)C(=O)O,inactive
2,C[C@H]1CCCCO[C@H](CN(C)Cc2ccc(C(F)(F)F)cc2)[C@@H](C)CN([C@@H](C)CO)C(=O)c2cc(NC(=O)Nc3ccc(F)cc3)ccc2O1,inactive
3,O=C(c1ccc(Cl)cc1)n1c2ccccc2c2ccccc21,inactive
4,C=CCC[C@H](Cc1ccc(F)cc1)C(=O)OC[C@H](Cc1c[nH]c2ccccc12)NC(=O)[C@@H](CC=C)CC(=O)N[C@H](CO)Cc1ccccc1,active
5,CC(C)NC(=O)N(C)C[C@H]1Oc2c(NS(=O)(=O)c3ccccc3)cccc2C(=O)N([C@@H](C)CO)C[C@@H]1C,inactive
6,CC1=C(C)C(=O)C(C(CCCCCC(=O)O)c2ccccc2)=C(C)C1=O (centres undefined),inactive
7,O=C1CN(S(=O)(=O)Cc2ccccc2)C[C@H]2[C@H](c3ccc(C#Cc4cccc(F)c4)cc3)[C@H](CO)N12,active
8,CCCCc1c(C)nc2ccc(Br)cc2c1SC(N)N,inactive
9,Nc1ncnc2c1ncn2C1OC(CO)C(O)C1O (centres undefined),inactive
10,Cc1ccc(S(=O)(=O)Nc2ccc3c(c2)C(=O)N([C@H](C)CO)C[C@@H](C)[C@H](CN(C)Cc2ccc(C(F)(F)F)cc2)OCCCC[C@H](C)O3)cc1,active
11,C[C@@H]1CN([C@@H](C)CO)C(=O)c2c(c3ccccc3n2C)-c2ccccc2CO[C@H]1CN(C)C(=O)Nc1cccc(Cl)c1Cl,inactive
12,C[C@H](CO)N1C[C@H](C)[C@H](CN(C)S(C)(=O)=O)Oc2ccc(NS(=O)(=O)c3ccc(F)cc3)cc2C1=O,inactive
13,CCC[C@@H](O)C#Cc1cnc2c(c1)C(=O)N([C@H](C)CO)C[C@H](C)[C@H](CN(C)C(=O)Nc1ccc(F)cc1)O2,inactive
14,CC(C)=CCc1c(O)cc2oc(C)cc(=O)c2c1O,inactive
15,O=C(O)C1CCC1,inactive
16,CCOC(=O)C1CCN(S(=O)(=O)c2c(C)n(C)c(=O)n(C)c2=O)CC1,inactive
17,COc1ccc2c3c([nH]c2c1)[C@@H](CO)N(C[C@]13CCN(CC1)CC1CCCC1)C(=O)Nc1cccc(c1)F,inactive
18,CC(=O)Oc1cc2c(c(C)c1OC(C)=O)CC=C1[C@@]2(C)CC[C@@]2(C)[C@H]3C[C@](C)(C(=O)O)CC[C@]3(C)CC[C@]12C,active
19,COc1ccc([Si](C)(C)[C@H]2[C@H](CC(=O)N3Cc4ccccc4C[C@H]3CO)O[C@@]3(C(=O)N(C)c4c(Br)cc(C)cc43)[C@@H]2C)cc1,active
20,C[C@H](CO)N1C[C@H](C)[C@H](CN(C)Cc2ccc(-c3ccccc3)cc2)Oc2c(NC(=O)Nc3ccc(F)cc3)cccc2C1=O,inactive
21,CO[C@H]1O[C@H](CO)[C@@H](OC(=O)Nc2ccc3c(c2)OCO3)[C@H](OC(=O)Nc2ccc3c(c2)OCO3)[C@@H]1OC(=O)Nc1ccc2c(c1)OCO2,inactive
22,Cc1noc(C)c1S(=O)(=O)N(C)C[C@H]1Oc2c(NC(=O)NC3CCCCC3)cccc2C(=O)N([C@H](C)CO)C[C@@H]1C,inactive
23,C[C@@H]1CN([C@@H](C)CO)C(=O)Cc2cc(NC(=O)Nc3cccc4ccccc34)ccc2O[C@@H]1CN(C)CC1CCCCC1,inactive
24,Cc1noc(C)c1NC(=O)Nc1ccc2c(c1)C(=O)N([C@H](C)CO)C[C@H](C)[C@@H](CN(C)Cc1ccc(Oc3ccccc3)cc1)O2,inactive
25,C[C@@H]1CN([C@H](C)CO)C(=O)Cc2cc(NS(=O)(=O)c3cccs3)ccc2O[C@H]1CN(C)Cc1ccc(-c2ccccc2)cc1,inactive
26,CN1CCN(C(=O)C[C@@H]2CC[C@@H]3[C@H](COC[C@@H](O)CN3Cc3ccc4c(c3)OCO4)O2)CC1,inactive
27,NC[C@@H](CO)Cc1ccsc1,inactive

row,SMILES,cytotoxicity call
1,CN1C(=O)c2cc(NS(=O)(=O)c3ccc(F)cc3)ccc2OC[C@@H]2O[C@H](CC(=O)NCC(F)(F)F)CC[C@H]21,inactive
2,C[C@@H]1CCCCO[C@@H](CN(C)S(=O)(=O)c2cccs2)[C@@H](C)CN([C@@H](C)CO)C(=O)c2cc(NC(=O)Nc3ccccc3)ccc2O1,inactive
3,C[C@@H]1CN([C@@H](C)CO)C(=O)c2cc(NC(=O)CCC(F)(F)F)ccc2O[C@@H](C)CCCCO[C@H]1CN(C)C(=O)Nc1ccccc1,inactive
4,C[C@H]1CN([C@@H](C)CO)C(=O)c2cc(NS(=O)(=O)c3ccc(F)cc3)ccc2O[C@H]1CN(C)S(=O)(=O)c1ccccc1,inactive
5,C[C@@H]1CCCCO[C@H](CN(C)C(=O)Nc2ccccc2)[C@H](C)CN([C@@H](C)CO)C(=O)c2cc(NS(=O)(=O)c3ccccc3)ccc2O1,inactive
6,Cc1c2oc3c(C)ccc(C(=O)N[C@@H]4C(=O)N[C@@H](C(C)C)C(=O)N5CCC[C@H]5C(=O)N(C)CC(=O)N(C)[C@@H](C(C)C)C(=O)O[C@@H]4C)c3nc-2c(C(=O)N[C@@H]2C(=O)N[C@@H](C(C)C)C(=O)N3CCC[C@H]3C(=O)N(C)CC(=O)N(C)[C@@H](C(C)C)C(=O)O[C@@H]2C)c(N)c1=O,inactive
7,C[C@@H]1CN([C@H](C)CO)C(=O)c2c(c3ccccc3n2C)-c2ccccc2CO[C@H]1CN(C)Cc1ccccc1C(F)(F)F,active
8,COc1ccc([Si](C)(C)[C@H]2[C@H](CCO)O[C@@]3(C(=O)N(Cc4ccc(N5C(=O)c6cccc7cccc5c67)cc4)c4ccccc43)[C@@H]2C)cc1,inactive
9,C[C@H]1CN([C@@H](C)CO)C(=O)Cc2cc(NS(C)(=O)=O)ccc2O[C@@H]1CN(C)Cc1ccc2c(c1)OCO2,inactive
10,COc1cc2c(Oc3ccc(NC(=O)C4(C(=O)Nc5ccc(F)cc5)CC4)cc3F)ccnc2cc1OCCCN1CCOCC1,active
11,O=C(c1cnc2ccccc2c1)C1CC1,inactive
12,C[C@H](CO)N1C[C@H](C)[C@H](CN(C)C(=O)Nc2ccc(C(F)(F)F)cc2)Oc2ccc(NC(=O)Nc3ccc(F)cc3)cc2C1=O,active
13,COc1ccc(S(=O)(=O)N(C)C[C@@H]2Oc3ccc(NS(=O)(=O)c4cccs4)cc3C(=O)N([C@@H](C)CO)C[C@H]2C)cc1,inactive
14,C[C@@H]1CCCCO[C@H](CN(C)C(=O)Nc2ccc(F)cc2)[C@@H](C)CN([C@@H](C)CO)C(=O)c2cc(NC(=O)CCC(F)(F)F)ccc2O1,inactive
15,C[C@H](CO)N1C[C@H](C)[C@H](CN(C)Cc2ccccc2)OCCCC[C@H](C)Oc2ccc(NC(=O)Nc3ccc(C(F)(F)F)cc3)cc2C1=O,active
16,C[C@H]1CN([C@@H](C)CO)C(=O)CCCn2nncc2CO[C@@H]1CN(C)S(=O)(=O)c1ccc(-n2cccn2)cc1,inactive
17,COc1ccc(S(=O)(=O)Nc2ccc3c(c2)CC(=O)N([C@@H](C)CO)C[C@@H](C)[C@H](CN(C)S(C)(=O)=O)O3)cc1,inactive
18,C[C@@H]1CN([C@@H](C)CO)C(=O)c2cccc(NC(=O)c3ccc(-c4nccs4)cc3)c2O[C@H]1CN(C)Cc1ccc(C(F)(F)F)cc1,inactive
19,Cc1ccc(S(=O)(=O)N(C)C[C@@H]2Oc3c(NC(=O)Nc4ccc(C(F)(F)F)cc4)cccc3C(=O)N([C@@H](C)CO)C[C@H]2C)cc1,inactive
20,CCN(CC)C(=O)[C@@H]1C[C@@H](N)CN1S(=O)(=O)N1CCCCCC1,inactive
21,C[C@@H]1CN([C@@H](C)CO)C(=O)Cc2cc(NC(=O)Cc3cn(C)c4ccccc34)ccc2O[C@H]1CN(C)Cc1ccc(-c2ccccc2)cc1,inactive
22,COC(=O)C1CCN(S(=O)(=O)c2c(C)n(C)c(=O)n(C)c2=O)CC1,inactive
23,Cc1noc(C)c1NC(=O)N(C)C[C@@H]1Oc2ccc(NC(=O)Cn3cnnn3)cc2C(=O)N([C@@H](C)CO)C[C@@H]1C,inactive
24,CC(=O)N(C)C[C@H]1Oc2cc(C#CCN(C)C)ccc2S(=O)(=O)N([C@H](C)CO)C[C@H]1C,inactive
25,C[C@@H]1CN([C@@H](C)CO)C(=O)c2cc(NC(=O)Nc3ccc(F)cc3)ccc2O[C@@H](C)CCCCO[C@@H]1CN(C)Cc1ccc(C(=O)O)cc1,inactive
26,C[C@@H]1CCCCO[C@@H](CN(C)Cc2ccc(Cl)c(Cl)c2)[C@H](C)CN([C@@H](C)CO)C(=O)c2cc(NC(=O)Nc3ccc4c(c3)OCO4)ccc2O1,inactive
27,C[C@H](CO)N1C[C@H](C)[C@@H](CN(C)Cc2ccc(C(F)(F)F)cc2)OCCCC[C@H](C)Oc2ccc(NC(=O)NC3CCCCC3)cc2C1=O,active
